Consider 5 compounds from PubChem BioAssay.

Molecules are shown by their SMILES. Where “and” joins values, the source holds several entries; their conditions need not be identical. Identical values can stand only once. Calls of active or inactive are those of the source. Unless noted, no rule for the calls is given here.

Experiment [1] is described as follows: resazurin metabolic signal in HepG2 cells – cell-based, resazurin fluorescence, 24 h, PK04 Diversity Set, profiling panel (AID 1172). The following applies: HepG2 viability, higher = more signal.
Experiment [2] can be described thus: budding yeast growth changes without added modifier – OD600, strain BY4716, 24 h, basal condition, primary screen (AID 1173). The following applies: S. cerevisiae BY4716 growth, OD600, 24 h; higher = more signal, called active from +8 up or from −8 down.
The nature of experiment [3]: viability profiling in MM1S myeloma cells – cell-based, resazurin fluorescence, basal, 24 h, PK04 Diversity Set, profiling panel (AID 1174).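 Also: MM1S multiple myeloma cell line.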 The conditions noted are these: higher = more signal, called active from +8 up or from −8 down.
The target of experiment [4] is Dihydroorotate dehydrogenase (quinone), mitochondrial (Plasmodium falciparum (isolate 3D7)) (UniProt Q08210). Kind of experiment: inhibition of P. falciparum DHODH – biochemical, C-terminal His tag, absorbance 600 nm, primary screen (AID 1175).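 Also: recombinant parasite enzyme with a five histidine tag at its C terminus.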 The conditions noted are these: PfDHODH enzyme, DCIP absorbance 600 nm; higher = more signal, called active from +8 up or from −8 down.
Chain of Dihydroorotate dehydrogenase (quinone), mitochondrial (Plasmodium falciparum (isolate 3D7)) (Q08210 whole entry, looked up): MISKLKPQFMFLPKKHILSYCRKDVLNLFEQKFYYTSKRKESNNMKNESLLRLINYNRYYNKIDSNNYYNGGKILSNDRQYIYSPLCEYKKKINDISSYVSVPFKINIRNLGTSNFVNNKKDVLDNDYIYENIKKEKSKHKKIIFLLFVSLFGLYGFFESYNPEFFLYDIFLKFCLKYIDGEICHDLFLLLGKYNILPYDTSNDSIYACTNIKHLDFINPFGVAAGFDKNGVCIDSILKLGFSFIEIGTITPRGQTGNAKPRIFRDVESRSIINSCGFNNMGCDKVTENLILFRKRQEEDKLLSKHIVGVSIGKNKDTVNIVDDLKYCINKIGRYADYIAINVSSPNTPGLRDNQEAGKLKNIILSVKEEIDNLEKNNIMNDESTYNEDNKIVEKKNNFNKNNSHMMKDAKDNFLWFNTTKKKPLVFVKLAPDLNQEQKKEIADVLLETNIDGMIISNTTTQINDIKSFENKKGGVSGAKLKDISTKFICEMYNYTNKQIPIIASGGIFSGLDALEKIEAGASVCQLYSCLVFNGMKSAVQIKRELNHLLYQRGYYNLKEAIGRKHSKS

Experiment [5] can be described thus: inhibition of PAO1 biofilm formation – strain PAO1, LB-PBS medium, absorbance 600 nm, primary screen (AID 1176). The following applies: P. aeruginosa PAO1 growth/biofilm, A600, 12 h; higher = more signal.
A short description of experiment [6]: growth modulation of vineyard yeast isolate – strain RM11-1a, OD600, basal, 24 h, primary screen (AID 1177).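 Also: cultures grown under basal conditions with no added stressor.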 The conditions noted are these: S. cerevisiae RM11-1a growth, OD600, 24 h; higher = more signal, called active from +8 up or from −8 down.
The nature of experiment [7]: growth of efflux-deficient E. coli DRC39 – strain DRC39, OD650, 24 h, E. coli filamentation inducers, primary screen (AID 1178).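 Also: growth measured as culture turbidity by optical density at 650 nm.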 The following applies: E. coli DRC39 acrAB, higher = more signal, called active from +8 up or from −8 down.
Experiment [8] is described as follows: growth of efflux-deficient E. coli DRC39 – strain DRC39, OD650, 48 h, E. coli filamentation inducers, primary screen (AID 1179).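 Also: screen aims at cell division blockers that make cells filament.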 The conditions noted are these: E. coli DRC39 delta-acrAB growth, higher = more signal, called active from +8 up or from −8 down.
The nature of experiment [9]: viability profiling in RPMI8226 myeloma cells – cell-based, resazurin fluorescence, basal, 24 h, PK04 Diversity Set, profiling panel (AID 1180).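 Also: RPMI8826 multiple myeloma cell line at 5000 cells per well.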 The conditions noted are these: higher = more signal.
Experiment [10] has as its target E3 ubiquitin-protein ligase XIAP (Homo sapiens) (UniProt P98170). The experiment in a line: small molecules binding XIAP protein – biophysical, small-molecule microarray, fluorescence 635 nm, primary screen (AID 1181).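 Also: score merges 667 nm emission and signal to noise over triplicate slides.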 The following applies: higher = more signal.
The test system of experiment [11] is XIP peptide (Xip251-270) binding. The experiment in a line: XIP fragment 251-270 binding compounds – biochemical, small-molecule microarray, fluorescence 635/667 nm, 0.1 µg/mL protein, primary screen (AID 1182). The following applies: fluorescent protein binding, 635 nm, higher = more signal, called active from +8 up or from −8 down.
A further experiment relates to XIP peptide (Xip251-270). Kind of experiment: compounds binding XIP fragment 251-270 – biochemical, small-molecule microarray, fluorescence 635/667 nm, 0.5 µg/mL protein, primary screen (AID 1183). The following applies: fluorescence 635 nm, higher = more signal.
Experiment [12] is described as follows: blood-stage malaria parasite viability loss – strain 3D7, DAPI fluorescence, 100 nL, primary screen (AID 1184).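 Also: parasites grown inside human red blood cells in medium with human serum.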 The following applies: P. falciparum 3D7 growth, 3 d, higher = more signal.
The target in experiment [13] is Homeobox protein Hox-A13 (Mus musculus) (UniProt Q62424). The experiment in a line: disruptors of Hoxa13 oligonucleotide interaction – biochemical, fluorescence polarization, labeled oligonucleotide, primary screen (AID 1185). The conditions noted are these: Hoxa13:DNA binding, 15 min, higher = more signal, called active from +8 up or from −8 down.
Chain of Homeobox protein Hox-A13 (Mus musculus) (Q62424 whole entry, looked up): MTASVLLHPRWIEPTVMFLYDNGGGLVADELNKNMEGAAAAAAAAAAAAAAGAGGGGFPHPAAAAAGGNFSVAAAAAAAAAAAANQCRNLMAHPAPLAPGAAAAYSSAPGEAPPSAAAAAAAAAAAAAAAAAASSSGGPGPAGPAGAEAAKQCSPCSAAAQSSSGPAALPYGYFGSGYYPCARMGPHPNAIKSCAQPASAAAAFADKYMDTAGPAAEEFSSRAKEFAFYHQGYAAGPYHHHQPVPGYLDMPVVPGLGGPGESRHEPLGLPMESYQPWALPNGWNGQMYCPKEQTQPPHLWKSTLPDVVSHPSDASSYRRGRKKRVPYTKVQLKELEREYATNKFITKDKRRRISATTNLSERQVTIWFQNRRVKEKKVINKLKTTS
Experiment [14] in a line: blockers of DNA damage checkpoint Chk1 activation – imaging, HeLa, hydroxyurea, phospho-Chk1 antibody, percent positive cells, primary screen (AID 1186). The conditions noted are these: hydroxyurea-induced phospho-Chk1 immunofluorescence imaging, higher = more signal.
Experiment [15] can be described thus: blockers of DNA damage checkpoint Chk1 activation – imaging, HeLa, hydroxyurea, phospho-Chk1 nuclear intensity, primary screen (AID 1187). The following applies: hydroxyurea-induced phospho-Chk1 immunofluorescence imaging, higher = more signal.

Chain of E3 ubiquitin-protein ligase XIAP (Homo sapiens) (P98170 whole entry, looked up, the tested form may be a part): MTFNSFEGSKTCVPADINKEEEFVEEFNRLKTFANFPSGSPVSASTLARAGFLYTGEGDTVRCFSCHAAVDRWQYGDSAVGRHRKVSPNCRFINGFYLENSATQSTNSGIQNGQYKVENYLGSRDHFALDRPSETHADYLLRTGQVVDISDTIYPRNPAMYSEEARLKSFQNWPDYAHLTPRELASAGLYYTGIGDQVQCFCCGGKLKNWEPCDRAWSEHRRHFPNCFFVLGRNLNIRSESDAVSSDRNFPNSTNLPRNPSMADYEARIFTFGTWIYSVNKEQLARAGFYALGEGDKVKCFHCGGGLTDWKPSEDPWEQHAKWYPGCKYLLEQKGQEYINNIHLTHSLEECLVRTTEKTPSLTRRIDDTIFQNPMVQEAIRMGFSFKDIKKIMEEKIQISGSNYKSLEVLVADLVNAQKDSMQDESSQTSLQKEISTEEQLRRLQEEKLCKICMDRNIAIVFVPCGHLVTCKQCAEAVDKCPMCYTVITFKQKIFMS

`C=C[C@@H](OC)[C@H](O)c1ccc(OCCO)cc1`: the z-score in [1] was 0.242 and 0.884; in experiment [2], -5.46 (inactive) and -6.32 (inactive); in experiment [3], -0.154 (inactive) and 0.883 (inactive); in experiment [5] it was 0.519 (inactive) and 1.64 (inactive); in experiment [6], 0.526 (inactive) and -2.73 (inactive); in experiment [7] it was 0.0235 (inactive) and 1.08 (inactive). The z-score in experiment [8] is 0.121 (inactive) and 1.48 (inactive); in [9], -0.121 and 1.36; in experiment [12], -0.748 and 0.0067; in experiment [13] it was -0.717 (inactive) and -0.113 (inactive); in experiment [14] it was -0.949 (inactive) and -0.429 (inactive); in [15], 0.0246 (inactive) and 0.283 (inactive). Moreover, the composite z-score in experiment [4] was 0.358 (inactive) and -0.456 (inactive); in experiment [10] it was -0.19 and -0.102; in [11] it was 0.602 (inactive) and -0.746 (inactive); with XIP peptide (Xip251-270), 0.524 and 0.496.
Consider `C=CCN(C(=O)C(c1cccs1)N(CCOCCO)C(=O)/C=C\C(=O)O)c1ccc(OC)cc1` (stereo not given), for which the z-score in [1] is 0.591 and 0.232; in [2], -1.32 (inactive) and -1.58 (inactive); in experiment [3] it was 0.0173 (inactive) and 0.605 (inactive); in experiment [5], 1.07 (inactive); in [6], -1.64 (inactive) and -1.09 (inactive); in experiment [7], 0.997 (inactive) and 1.72 (inactive). Besides, the z-score was 1.21 (inactive) and 2 (inactive) in [8]; 1.25 and 0.952 in experiment [9]; -0.305 and 0.0058 in [12]; 1.69 (inactive) and 0.807 (inactive) in experiment [13]; -1.69 (inactive) and -0.75 (inactive) in experiment [14]; -0.197 (inactive) and -0.573 (inactive) in experiment [15]. Further, the composite z-score in [4] was -1.05 (inactive) and -2.65 (inactive); in experiment [10], 0.336 and -0.325; in [11] it was -0.0498 (inactive) and -0.363 (inactive); in the experiment with XIP peptide (Xip251-270) it was -0.371 and -1.72.
For the compound `CC(C)[Si]1(C(C)C)OCc2cc(C3CC3)nc(CCc3ccccc3)c21`, the z-score in [1] is 0.983 and 1.3; in experiment [2] it was 1.04 (inactive) and 0.427 (inactive); in experiment [3], 0.905 (inactive) and 0.656 (inactive); in experiment [5] it was 0.338 (inactive) and 0.35 (inactive); in experiment [6] it was 0.534 (inactive) and 0.156 (inactive); in experiment [7] it was 0.428 (inactive) and -0.615 (inactive). For the same compound, the z-score in experiment [8] was 0.26 (inactive) and -0.173 (inactive); in experiment [9], 0.635 and 0.355; in experiment [12] it was -0.541 and 0.653; in experiment [13], -0.448 (inactive) and 0.438 (inactive); in experiment [14] it was 0.0389 (inactive) and 0.993 (inactive); in [15], 0.579 (inactive) and 0.548 (inactive). For the same compound, the composite z-score in experiment [4] was -0.092 (inactive) and -0.377 (inactive); in [10], 0.321 and -0.305; in experiment [11], 1.11 (inactive) and 0.0908 (inactive); in the experiment on XIP peptide (Xip251-270), -0.663 and -0.481.
Turning to `C[N+](C)(C)CCCCCCNC(=O)[C@H]1C[C@H]2C(=O)N[C@@H](CCCC[N+](C)(C)C)C(=O)N2[C@H]1c1cccc(OCCO)c1`, the z-score in experiment [1] is -0.402 and -0.0872; in experiment [2], -0.255 (inactive) and 0.763 (inactive); in experiment [3], 0.737 (inactive) and -0.541 (inactive); in experiment [5], -0.366 (inactive) and 0.146 (inactive); in [6], 0.297 (inactive) and 1.2 (inactive); in experiment [7] it was 1.04 (inactive) and -0.0715 (inactive). Also, the z-score in [8] was 1.47 (inactive) and -0.451 (inactive); in experiment [9] it was 0.455 and -1.29; in experiment [12], 0.11 and 0.17; in [13], -2.01 (inactive) and -2.31 (inactive); in experiment [14], 0.247 (inactive) and 0.199 (inactive); in experiment [15], 0.316 (inactive) and -0.109 (inactive). For the same compound, the composite z-score was -2.69 (inactive) and -1.29 (inactive) in [4]; -0.0553 and -0.0559 in experiment [10]; 0.421 (inactive) and 1.17 (inactive) in experiment [11]; 0.691 and 0.903 in the experiment on XIP peptide (Xip251-270).
Take `COC(=O)[C@@]1(Cc2ccc(F)cc2)[C@H]2c3cc(C(=O)N4CCCC4)n(Cc4c(CO)[nH]cc(C)c4=O)c3C[C@H]2CN1C(=O)c1ccccc1`: the z-score in experiment [1] was -0.605 and 1.06; in experiment [2], 1.61 (inactive) and 2.35 (inactive); in experiment [3], -1.14 (inactive) and -0.131 (inactive); in [5] it was 1.38 (inactive) and 0.895 (inactive); in experiment [6], 1.33 (inactive) and 1.72 (inactive); in experiment [7], -0.573 (inactive) and -0.476 (inactive). In addition, the z-score is -0.104 (inactive) and -0.339 (inactive) in experiment [8]; -1.14 and -1.39 in [9]; -1.4 and -1.6 in experiment [12]; -5.99 (inactive) and -5.23 (inactive) in experiment [13]; 0.113 (inactive) and 0.998 (inactive) in experiment [14]; 0.0243 (inactive) and 0.533 (inactive) in experiment [15]. The composite z-score is 0.0634 (inactive) and 0.524 (inactive) in [4]; 0.221 and 0.0726 in [10]; 1.1 (inactive) and 0.516 (inactive) in experiment [11]; -0.307 and 0.761 in the experiment on XIP peptide (Xip251-270).
